In all, about 59,000 compounds went through this assay and about 6,200 (11%) were called active. Another 9% or so got no clear call; they are omitted. Rule as the data show it: active = max dye-equivalent concentration above about 10 nM; inconclusive = mostly about 1.1 nM to 9.6 nM; inactive = weaker than that. The sample as a whole holds a higher share of actives than the screen did.

A short description of this test: qHTS Assay for Spectroscopic Profiling in 4-MU Spectral Region. Particulars: compound autofluorescence, 340/450 nm, 4-MU equivalents; stronger effect = higher value. From the text: NIH Molecular Libraries Screening Centers Network [MLSCN] NIH Chemical Genomics Center [NCGC] […] Occasionally, the artifactual effect may originate from the compounds own spectral or other biophysical properties which generally tend to track its assay concentration. Pre-screening/profiling the library with respect to the compounds spectral properties should help one exclude false positives early on. While the most informative fluorescent profiling data set is obtained by performing a full excitation and emission scan of each well by using a monochromator-based plate reader, such an approach is practical only on a very limited scale as scanning each well requires long time. An alternative approach, applied here, is to perform plate reader scans using selected excitation and emission wavelength pairs to generate a multidimensional relational database that correlates compound concentration and the respective relative fluorescence intensity at a given wavelength set. A standard curve of 4-methylumbelliferone (4-MU) present on each plate as six-point concentration series, was used to compute a normalized fluorescence response, termed dye-equivalent concentration, for each compound at each concentration.
NCGC Assay Protocol Summary: Buffer: 100 mM Tris buffer, pH 8.0 Dye standard plate: The wells in columns 1 through 4 of a Kalypsys polypropylene 1536-well compound plate were filled with standard solutions of fluorophore corresponding to the spectral region of interest. Solutions of 4-MU were placed in the following wells: A1, B1: 3 mM, A2, B2: 300 uM, A3, B3: 30 uM, A4, B4: zero (DMSO), C1, D1: 3 uM, C2, D2: 900 nM, C3, D3: 300 nM, C4, D4: zero (DMSO). Assay Steps: Six uL of buffer were dispensed to 1536-well Greiner black plates. Compounds and dye standards (23 nL) were transferred via Kalypsys PinTool. The plates were incubated for 15 min at room temperature, and then read on ViewLux (Perkin-Elmer) High-throughput CCD imager using 340 nm and 450 nm excitation and emission filter set. Keywords: NIH Roadmap, MLSCN, MLI, MLSMR, qHTS, NCGC, Fluorescent Profiling, 4MU, 4-MU
Background: qHTS replaces the single test concentration by a dilution series.
For `COCCn1c(CN2CCC(Cc3ccccc3)CC2)nc2c1c(=O)n(C)c(=O)n2C`, the max dye-equivalent concentration entry was “inactive”.

Take `O=C(Nc1nc2ccc(S(=O)(=O)N3CCCC3)cc2s1)C1CCCO1` (stereo not given): the max dye-equivalent concentration entry was “inactive”.

Take `COc1ccc(-c2ccnc(SCC(=O)N3CCOCC3)n2)cc1`: the max dye-equivalent concentration is 110 nM (active).

On to `CCCS(=O)(=O)N1CCN(C(=O)c2cccs2)CC1`, for which the max dye-equivalent concentration result is “inactive”.

In the case of `CCCSC1=C(C#N)C(c2ccccc2C)C(C(=O)OC)C(=O)N1` (stereo not given), the max dye-equivalent concentration result was “inactive”.

In the case of `O=C(COc1ccc2c3c(c(=O)oc2c1)CCC3)NC1CCCCC1`, the max dye-equivalent concentration is 64 nM (active).

With `COc1ccc(Br)c2c1C[C@H](C(=O)O)CC2`, the max dye-equivalent concentration entry was “inactive”.

On to `Cc1ccc(C(=O)COc2cccc(NC(=O)c3ccco3)c2)cc1`, for which the max dye-equivalent concentration entry was “inactive”.

In the case of `CCNc1ncc2ncc(=O)n(Cc3cccc(OC)c3)c2n1`, the max dye-equivalent concentration was 14 nM (active).

Turning to `CN1CCN(CC(=O)C23CC4CC(CC(C4)C2)C3)CC1`, the max dye-equivalent concentration entry is “inactive”.

Regarding `CCCCCOC(=O)C1=C(C)Nc2nnnn2C1c1ccc(OC)c(OC)c1OC` (stereo not given), the max dye-equivalent concentration result is “inactive”.

Turning to `COc1ccc(OC)c(NC(=O)CSc2nc(N)c(-c3ccccc3)c(=O)[nH]2)c1`, the max dye-equivalent concentration entry is “inactive”.

As for `Cc1noc(C)c1C(=O)NC(C)c1ccc2c(c1)OCO2` (stereo not given), the max dye-equivalent concentration entry is “inactive”.

Take `O=C(NCCCNC(=O)NC1CCCCC1)NC1CCCCC1`: the max dye-equivalent concentration entry is “inactive”.

For the compound `O=C(Nc1nncs1)c1ccccc1NS(=O)(=O)c1cccs1`, the max dye-equivalent concentration was 530 nM (active).

With `CC1(C)C2CCC1(C)C(OC(=O)CCn1ccnc1)C2` (stereo not given), the max dye-equivalent concentration entry was “inactive”.

Regarding `O=C(CCCn1c(SCC(=O)c2ccc(F)cc2)nc2ccccc2c1=O)NCc1ccco1`, the max dye-equivalent concentration result is “inactive”.

`CC(C)(C)n1nnnc1C(c1ccc2ncccc2c1)N1CCSCC1` (stereo not given): the max dye-equivalent concentration result was “inactive”.

With `CCCc1nnc(NC(=O)c2cc(OC)cc(OC)c2)s1`, the max dye-equivalent concentration result was “inactive”.

`CCOC(=O)N1CCN(CC(=O)n2c(C)c(C)c3ccccc32)CC1`: the max dye-equivalent concentration entry is “inactive”.

`Cc1cnc(CNc2nc(-c3cccnc3)nc3ccccc23)cn1`: the max dye-equivalent concentration entry was “inactive”.

Turning to `CCCn1nnc2sc3c(c2c1=O)CCC(C)C3` (stereo not given), the max dye-equivalent concentration was 33 nM (active).

As for `CCCCOC(=O)NCN1C(=O)C2C3C=CC(C3)C2C1=O` (stereo not given), the max dye-equivalent concentration entry is “inactive”.

Consider `COc1ccc2[nH]c3cc4c(=O)c5cc(OC)ccc5[nH]c4cc3c(=O)c2c1`, for which the max dye-equivalent concentration entry is “inactive”.

As for `Cc1cc(O)ccc1-c1cnc2ccccc2n1`, the max dye-equivalent concentration entry is “inactive”.

As for `Nc1ccc2c3c(cccc13)C(=O)NC2=O`, the max dye-equivalent concentration result was “inactive”.

With `Cc1oc2nc(SCC(=O)NCc3cccnc3)nc(N)c2c1C`, the max dye-equivalent concentration result was “inactive”.

`COCCn1c(=O)c(CCc2ccccc2)nc2cnc(N3CCNCC3)nc21`: the max dye-equivalent concentration is 56 nM (active).

As to `O=C(c1csnn1)N1CCC[C@@]2(CCN(c3cccc(-c4ccccc4)c3)C2)C1`, the max dye-equivalent concentration entry was “inactive”.

On to `O=C1CC(c2cccc(Br)c2)C2=C(CCCC2=O)N1` (stereo not given), for which the max dye-equivalent concentration was 43 nM (active).

Regarding `COC(=O)c1ccc(CSc2nncn2C)cc1`, the max dye-equivalent concentration entry was “inactive”.

For the compound `CCOC(=O)C1C(=O)OC2(CCCC2)C1C(=O)OCC` (stereo not given), the max dye-equivalent concentration entry was “inactive”.

Regarding `COC(=O)CCSc1nccn1Cc1ccccc1`, the max dye-equivalent concentration result was “inactive”.

Regarding `Cc1cc(C)c2c(n1)nn1c(-n3ccnc3)cc(C)nc21`, the max dye-equivalent concentration is 240 nM (active).

Take `C=CCNc1nc(C)nc(OC)n1`: the max dye-equivalent concentration result was “inactive”.

`CCn1c(COc2ccc(OC)cc2)nnc1SCC(=O)Nc1cc(OC)ccc1OC`: the max dye-equivalent concentration result is “inactive”.

In the case of `COc1ccc(-n2c(SCC(=O)Nc3ccc4c(c3)OCO4)nnc2C(C)N2CCCCC2)cc1` (stereo not given), the max dye-equivalent concentration result is “inactive”.

As for `CC1=NCCN1S(=O)(=O)c1ccc(Br)c(C)c1`, the max dye-equivalent concentration entry is “inactive”.

Take `Cc1cc(=O)n2c3c(cccc13)CCC2`: the max dye-equivalent concentration result is “inactive”.

For the compound `COCCCNC(=O)CSc1nc2ccc(N3CCOCC3)cc2c(=O)n1CCc1ccccc1`, the max dye-equivalent concentration is 54 nM (active).

With `CC(=O)C1=C(O)C(=O)N(c2ccc(S(N)(=O)=O)cc2)C1c1ccccc1F` (stereo not given), the max dye-equivalent concentration is 21 nM (active).

Take `O=c1oc2cc(O)ccc2cc1-c1ccc(F)cc1`: the max dye-equivalent concentration is 95 nM (active).

With `O=C(NCc1ccc(Cl)cc1)c1cc2c(nc3sccn32)s1`, the max dye-equivalent concentration entry was “inactive”.

In the case of `CCOc1ccc(-n2c(SC(C)C(=O)OC)nc3c(c2=O)SCC3)cc1` (stereo not given), the max dye-equivalent concentration result was “inactive”.

With `Cc1ccnc(SCCn2c(Br)nc3c2c(=O)[nH]c(=O)n3C)n1`, the max dye-equivalent concentration result was “inactive”.

Regarding `CCOC(=O)c1ccc(CS(=O)c2ccc(Cl)cc2)o1` (stereo not given), the max dye-equivalent concentration result was “inactive”.

`Cc1ccc(NC(=O)CCNS(=O)(=O)c2ccc3c(c2)oc(=O)n3C)cc1C`: the max dye-equivalent concentration result was “inactive”.

In the case of `C=CCn1c(N)c(S(=O)(=O)c2cccs2)c2nc3ccccc3nc21`, the max dye-equivalent concentration is 3700 nM (active).

Take `Cc1ccc(C(=O)NCC2CCCO2)o1` (stereo not given): the max dye-equivalent concentration entry is “inactive”.

On to `O=S(=O)(/C=C/c1ccccc1)NCCc1ccccn1`, for which the max dye-equivalent concentration entry was “inactive”.

Consider `COc1ccc2c(c1)CCc1c(C(=O)Nc3c(C)n(C)n(-c4ccccc4)c3=O)noc1-2`, for which the max dye-equivalent concentration result was “inactive”.

`Cc1ccc2c(c1)sc1ncc(NC(=O)c3ccccc3)c(=O)n12`: the max dye-equivalent concentration was 55 nM (active).

Regarding `CCC(=O)Nc1ccc(C(=O)CSc2nnc(CNc3ccc(Cl)cc3)o2)cc1OC`, the max dye-equivalent concentration result was “inactive”.

As to `CCc1nnc(NC(=O)c2c(O)c3c([nH]c2=O)CCCC3)s1`, the max dye-equivalent concentration result was “inactive”.

`CCOc1cc(CO)ccc1OCC(=O)N1CCCCC1`: the max dye-equivalent concentration entry was “inactive”.

The values above are taken from PubChem BioAssay AID589 (National Center for Advancing Translational Sciences (NCATS), 2007).
